# LANA-H2A inh – blocks KSHV LANA binding to histone H2A/H2B | Q9QR71 | cell-free LANA-H2A/H2B peptide, fluorescence polarization | inhibition, % (concentration not given with the values) | hit rate 0.6% among 320,000 | AID 2629; in the data active = inhibition mostly above about 10%, no sharp cut-off; inactive = mostly below about 6.7%
# Keap1 Nrf2 FP – disrupts human Keap1 binding to Nrf2 peptide; AID 504523; Q14145; hit rate 0.15% among 340,000; inhibition, % at 9.4 µM; Keap1 Kelch-Nrf2 peptide fluorescence polarization, 1536-well; in the data active = inhibition above about 12%;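 note: human Keap1 Kelch domain with fluorescein labeled Nrf2 9mer peptide probe; 0% = neutral control wells and 100% = peptide positive control; higher means more block of Keap1 binding to Nrf2 peptide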
# Target sequence (Q14145 whole entry, looked up, the tested form may be a part): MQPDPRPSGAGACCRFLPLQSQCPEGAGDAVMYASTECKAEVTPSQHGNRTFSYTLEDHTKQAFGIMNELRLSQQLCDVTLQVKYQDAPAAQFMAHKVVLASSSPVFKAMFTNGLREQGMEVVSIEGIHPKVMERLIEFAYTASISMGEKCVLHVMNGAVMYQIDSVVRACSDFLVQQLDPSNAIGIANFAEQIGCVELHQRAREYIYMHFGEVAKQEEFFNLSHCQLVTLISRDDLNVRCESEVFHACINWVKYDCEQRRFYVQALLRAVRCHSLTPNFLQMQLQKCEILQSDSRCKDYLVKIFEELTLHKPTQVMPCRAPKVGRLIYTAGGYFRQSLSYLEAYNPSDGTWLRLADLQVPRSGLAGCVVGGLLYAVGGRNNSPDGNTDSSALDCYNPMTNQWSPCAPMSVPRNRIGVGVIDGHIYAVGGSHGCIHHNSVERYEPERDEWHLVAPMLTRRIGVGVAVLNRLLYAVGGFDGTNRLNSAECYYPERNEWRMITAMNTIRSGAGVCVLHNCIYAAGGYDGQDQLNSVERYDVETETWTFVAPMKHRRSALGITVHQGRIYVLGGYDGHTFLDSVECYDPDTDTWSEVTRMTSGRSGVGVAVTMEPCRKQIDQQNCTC
# Cardiac RTF inh – cardiac RTF calcium desensitization; IANBD-labeled cardiac RTF, Ca2+ fluorescence; inhibition, % at 7.15 µM; hit rate 0.12% among 340,000; AID 493244;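 active = inhibition above the mean inhibition of all tested compounds plus 3 SD, cut at about 17% in these data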;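 note: assay run at fixed EC70 calcium of 1.6 mM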
# RTF Ca sens act – cardiac RTF calcium sensitization. P19429+P45379. IANBD-labeled TnC RTF fluorescence at EC20 calcium; 0% EC20 calcium, 100% full calcium. activation, % at 7.2 µM. hit rate 0.24% among 340,000. AID 493008;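 active = activation above the mean over all tested compounds plus 3 SD, cut at about 30% in these data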;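 note: rise in fluorescence read as greater calcium sensitivity of cardiac thin filaments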
# C-LANA FP – inhibitors of KSHV LANA C-terminal domain DNA binding | MBP-C-LANA/FAM-LBS DNA binding, fluorescence polarization | hit rate 0.078% among 340,000 | inhibition, % at 9 µM;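 active = highest replicate inhibition at or above 60% at 9 µM, even if other replicates fall short; inactive = all replicates below 60% inhibition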;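 note: 0% = neutral control wells and 100% = 4 µM acridine orange control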
# An asterisk follows results filed as active; i = inactive; . = not tested or not shown; + = active, no number. Shown are actives, neighbours in structure and some others; about 1% of the full set was active somewhere.
SMILES,LANA-H2A inh,Keap1 Nrf2 FP,Cardiac RTF inh,RTF Ca sens act,C-LANA FP
CC(C)C(=O)Nc1nnc(CCN2CCOCC2)s1,18*,-6,3,-4,-1
N#CC1=C(N)OC2=C(CC/C2=C\c2ccccc2)C1c1ccccc1 (stereo not given),22,-9,-221,127*,1
COc1cc(OC)cc(C(=O)Nc2cccc(C(C)=O)c2)c1,2,4,-3,-6,0
Cc1cc2nc3c(=O)n(CCc4ccccc4)c(=O)[nH]c3nc2cc1N,16,11,i,516*,35
Cc1cccc(NC(=O)COC(=O)Cc2cccc(C(F)(F)F)c2)c1C,+,-6,-22,-1,-2
O=C(Cc1cccc2ccccc12)Nc1ccccc1,0,4,-1,1,-1
CN1C(=O)C(O)(CC(=O)/C=C/c2ccco2)c2cc(Br)ccc21 (stereo not given),1,-4,1,3,-1
Cc1ccc(S(=O)(=O)N2CCN(C(=O)CCC(=O)Nc3ccc(Br)c(C)c3)CC2)cc1,.,6,-1,-2,0
O=C(O)C1(c2ccccc2)CCN(S(=O)(=O)c2ccccc2)CC1,1.5*,-1,-5,-8,-5
CC1CCC2(CC1)NC(=S)N(C(C)(C)C)N2 (stereo not given),9,-1,.,.,0
COc1ccc(/C=C2\CCCc3c2nc2ccccc2c3C(=O)O)cc1OC,91*,.,.,.,.
COc1ccc(C(=O)C2CCCN(C(=O)c3cc(C(C)C)no3)C2)cc1F (stereo not given),-2,2,8,-3,-1
CCCCn1c(N)c(N(CC(C)C)C(=O)c2ccc(S(=O)(=O)N3CCCCC3)cc2)c(=O)[nH]c1=O,3,0,-2,4,0
Cc1ccc(S(=O)(=O)c2nc(-c3ccccc3F)oc2N2CC(C)OC(C)C2)cc1 (stereo not given),59*,-5,-5,5,0
COc1ccc(OC)c(/C=N/N(CCC#N)C2=NS(=O)(=O)c3ccccc32)c1,1,1,0,-7,0
C[C@@H]1CN([C@H](C)CO)C(=O)c2cc(NC(=O)Nc3ccc(F)cc3)ccc2O[C@H]1CN(C)C(=O)Nc1ccc(C(F)(F)F)cc1,.,-3,-4,-7,-1
Cc1ccc(N2C(=O)[C@@H]3C(C(=O)CN4C(=O)c5ccccc5C4=O)=NN[C@@H]3C2=O)c(C)c1,24*,.,.,.,.
CCCCN(C(=O)c1ccc(N2CCCC2=O)cc1)c1c(N)n(Cc2ccccc2)c(=O)[nH]c1=O,0,0,-13,-4,0
CCn1nnnc1SCC(=O)NCc1cccs1,-2,1,-2,2,0
COC(=O)c1cc(NC(=O)c2cc3ccccc3o2)cc(C(=O)OC)c1,16*,-6,2,-3,1
COCCN(C(=O)CN1CCc2ccccc21)c1c(N)n(Cc2ccccc2)c(=O)[nH]c1=O,-12,-11,-12,4,-2
Nc1[nH]c(=O)nc2snnc12,.,-6,-4,-3,2
CC(=O)C1CCC2C3CCC4CC(=O)CCC4(C)C3C(C)(O)CC12C (stereo not given),.,-2,11,2,0
CC(C(=O)N1CCCCC1)N(C)CC(=O)Nc1cccc(F)c1 (stereo not given),30*,.,.,.,.
O=C(Nc1cccc(-n2cnnn2)c1)C1CCCN(Cc2cccc(C(F)(F)F)c2)C1 (stereo not given),13*,-5,0,-2,1
SMILES,LANA-H2A inh,Keap1 Nrf2 FP,Cardiac RTF inh,RTF Ca sens act,C-LANA FP
COc1ccc(S(=O)(=O)CCC(=O)N2CCN(c3ccc(C(C)=O)cc3)CC2)cc1,13*,-5,-20,3,0
O=C(c1ccco1)N1CCN(Cc2cccc3ccccc23)CC1,-4,1,-1,-2,0
O=C(c1ccc(-c2ccccc2)c(F)c1)C1CCCN(C(=O)c2cncs2)C1 (stereo not given),14*,-4,7,0,1
CCOC(=O)c1c(/N=C/c2cccc(C)c2O)sc2c1CCN(C)C2,.,-3,-12,3,1
Cc1ccc(NC(=O)CN2C(=O)NC3(CCCC3)C2=O)cc1S(=O)(=O)N1CCCCC1,2,-3,6,-5,1
O=C(Nc1nccs1)c1ccc(Br)o1,3,2,1,-4,0
Cn1ncc(Cl)c1C(=O)Nc1cccc(Cl)c1,5,2,-6,16,0
CCc1ccc(C(C)NC(=O)c2ccncc2)cc1 (stereo not given),23*,-1,-5,1,0
Cc1onc(-c2ccccc2)c1C(=O)N1CCN(c2ccccc2)CC1,-3,-2,-5,-3,0
O=C(NN=Cc1c(O)ccc2ccccc12)c1ccncc1,.,-14,-49,31*,-7
O=C(c1ccc2ccccc2n1)N1CCN(c2ccccc2)CC1,1,1,-9,-5,-1
O=C(/C=C/c1ccc(F)cc1)OCC(=O)c1ccc[nH]1,86*,0,-9,-3,-1
CCN(c1ccccc1)S(=O)(=O)c1ccc(Cl)c(NC(=O)CNC(C)c2ccccc2)c1 (stereo not given),2,-5,-7,4,-2
CN1CCS/C1=C/C=C1/SC(=S)N(Cc2ccccc2)C1=O,-4,-22,-119,96*,-2
CS(=O)(=O)Cc1ccc(C(=O)N2CCCC2c2cccs2)cc1 (stereo not given),0,-3,-4,-4,0
CCOC(=O)C(CCCCCCC(NC(C)=O)(C(=O)OCC)C(=O)OCC)(NC(C)=O)C(=O)OCC,3,-3,0,83*,0
COc1ccc(C(=O)/C=C/Nc2ccc(S(=O)(=O)Nc3cc(OC)nc(OC)n3)cc2)c(OC)c1,17*,-16,2,0,0
O=C(O)CNC(=S)N(Cc1ccccc1)Cc1cccnc1,3,5,-2,3,1
COc1ccc2oc(=O)c(C(=O)NCCc3ccc(OC)c(OC)c3)cc2c1,12*,-1,-4,-4,5
CN(Cc1ccccc1)C(=O)C1CCCN1S(=O)(=O)c1ccc2c(c1)n(C)c(=O)c(=O)n2C (stereo not given),24*,0,-2,-1,-1
O=C(CSc1ccccc1F)Nc1ccc(N2CCOCC2)cc1,18*,-1,5,-9,-1
CCNC(=O)c1cc(S(=O)(=O)N2CCSCC2)ccc1OC,1,2,-4,0,0
O=C(O)c1ccccc1C(=O)NCc1ccc(F)cc1,20*,-1,-3,-6,3
CC(C)(C)c1ccc(-n2ncc3c2CCCC3NC(=O)C2(C(N)=O)CC2)cc1 (stereo not given),-2,1,-5,1,-2

# Screening data: PubChem BioAssay, several laboratories
